Assay results reported in ChEMBL document CHEMBL3433997, “St. Jude Leishmania screening dataset” (2016).

What was measured:
Format in all cases: functional
[1] = target: Solute carrier family 2, facilitated glucose transporter member 1 (Homo sapiens) (UniProt P11166); test: ST_JUDE_LEISH: Cytotoxicity at 2uM final concentration against transgenic Leishmania Mexicana promastigotes LmGLUT1 that are glucose transport deficient and complemented with the human glucose transporter GLUT1. Activity is measured by DNA content using SYBR green in vitro
[2] = target: Hexose transporter 1 (Plasmodium falciparum) (UniProt O97467); test: ST_JUDE_LEISH: Cytotoxicity at 2uM final concentration against transgenic Leishmania Mexicana promastigotes LmPfHT that are glucose transport deficient and complemented with the Plasmodium falciparum hexose transporter. Activity is measured by DNA content using SYBR green in vitro
[3] = target: Glucose transporter (Leishmania mexicana) (UniProt O61059); test: ST_JUDE_LEISH: Cytotoxicity at 2uM final concentration against transgenic Leishmania Mexicana promastigotes LmGT2 that are glucose transport deficient and complemented with the L. Mexicana glucose transporter 2. Activity is measured by DNA content using SYBR green in vitro

Solute carrier family 2, facilitated glucose transporter member 1 (Homo sapiens), sequence (P11166 whole entry): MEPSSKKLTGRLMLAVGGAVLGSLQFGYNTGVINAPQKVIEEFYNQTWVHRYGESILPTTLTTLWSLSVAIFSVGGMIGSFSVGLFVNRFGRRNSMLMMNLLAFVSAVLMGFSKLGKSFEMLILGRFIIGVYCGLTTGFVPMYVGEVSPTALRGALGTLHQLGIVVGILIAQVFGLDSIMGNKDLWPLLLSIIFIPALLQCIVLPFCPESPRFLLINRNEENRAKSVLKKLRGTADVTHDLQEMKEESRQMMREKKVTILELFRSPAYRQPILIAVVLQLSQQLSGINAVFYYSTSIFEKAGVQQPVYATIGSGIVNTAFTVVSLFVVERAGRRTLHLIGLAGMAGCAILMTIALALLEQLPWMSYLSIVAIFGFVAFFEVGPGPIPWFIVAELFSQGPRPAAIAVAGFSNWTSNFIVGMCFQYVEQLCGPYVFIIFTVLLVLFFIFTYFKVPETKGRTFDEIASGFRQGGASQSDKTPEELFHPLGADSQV

Structure (SMILES)	inhibition [1]	inhibition [2]	inhibition [3]
N#Cc1cnc(Nc2ccc(Oc3ccccc3)cc2)nc1Nc1cccc(S(N)(=O)=O)c1	-0.14%	5.38%	5.25%
Cc1cccc2nc(-c3cccc(-c4ccc(NC(=O)CC5NC(=O)c6ccccc65)cc4)c3)[nH]c12 (stereo not given)	8.73%	9.29%	7.01%
N#Cc1cccc(Nc2nccc(NCC(O)c3ccc(C(F)(F)F)cc3)n2)c1 (stereo not given)	3.05%	3.09%	0.03%
CN1CCCN(Cc2ccc(-c3ccc(NS(=O)(=O)c4cccc5cccnc45)cc3)cc2)CC1	5.67%	3.68%	0.05%
CCOc1cc(C)ccc1C1CCN(CCN2CCC(CNC(=O)c3ccc(-c4ccc(C(F)(F)F)cc4)cc3)CC2)CC1	0.7%	2.7%	1.5%
CC(CN1CCN(CC(c2ccc(F)cc2)N2CCN(C)CC2)CC1)C(=O)c1ccc(O)cc1 (stereo not given)	2.71%	2.35%	2.04%
COc1ccc(CNC(=O)C2Cc3ccccc3CN2Cc2ccc3ccccc3c2)cc1 (stereo not given)	2.51%	1.12%	-0.58%
Cc1ccc(NC(=O)c2ccc3ncccc3c2)cc1OC1CCN(CCC(C)C)C1 (stereo not given)	2.61%	3.22%	3.54%
O=C(Nc1cccc([N+](=O)[O-])c1)N(Cc1ccc(Cl)c(Cl)c1)C1CCNCC1	5.08%	3.21%	3.8%
COc1ccc(N2C(N)=NC(N)=NC2(C)C)cc1OC	3.76%	5.41%	5.83%
CN1CCCN(Cc2cccc(-c3cccc(NC(=O)c4ccc(C#N)cc4)c3)c2)CC1	11%	7.28%	6.98%
O=S1(=O)NC2(CCN(CCc3ccc(Cl)cc3)CC2)Nc2cc(F)cc(F)c21	7.66%	8.79%	7.55%
CC1(C)CCCN(c2ncc(-c3cccc(CNCc4ccccc4O)c3)cn2)C1	2.91%	2.13%	3.18%
Cc1ccc(C2CCN(CCCCNC(=O)c3ccc(-c4ccc(C#N)cc4)cc3)CC2)c(O)c1	7.24%	7.29%	7.94%
CN(CCCN(C)c1cc(NC(=O)c2ccc(F)cc2)ccn1)Cc1cccc(F)c1	5%	5.98%	4.86%
